Results on 24 molecules are retold here after PubChem BioAssay AID743279 (National Center for Advancing Translational Sciences (NCATS), 2014).

Each structure is given as a SMILES string. About 17,000 (4.7%) of roughly 360,000 compounds were called active. Not shown: some 5% with an inconclusive outcome. The sample holds actives, similar compounds and a random draw of the others, so the mix is not that of the screen. Values without a mark were called inactive. Rule as the data show it: active = activity change below about -50%; inconclusive = mostly about -30% to -49%; inactive = weaker than that.
% is scaled to controls: 0 for no effect and ±100 for the full control effect.

A short description of this experiment: qHTS for Inhibitors of Inflammasome Signaling: IL-1-beta AlphaLISA Primary Screen. As to conditions: THP-1 LPS/ATP IL-1B secretion, 16 h; at 57.5 µM, active compounds read low. The source says: Inflammasomes are a set of intracellular multi-protein complexes that enable autocatalytic activation of inflammatory caspases and drive the innate immune response to counter harmful agents. […] A qHTS assay, based on AlphaLISA technology, was developed to screen the Molecular Libraries Small Molecule Repository (MLSMR) to look for novel inflammasome inhibitors. The assay detects IL-1B using AlphaLISA anti-IL-1B acceptor and donor beads. A decreased emission signal, indicating reduced IL-1B secretion, is the desired outcome for this assay. NIH Chemical Genomics Center [NCGC] NIH Molecular Libraries Probe Centers Network [MLPCN] MLPCN Grant: MH095513 Assay Provider: Shyam Biswal Ph.D., Johns Hopkins University Immunity. 2012 Jul 27;37(1):85-95. PMID: 22819042 [2] Curr Pharm Des. 2012;18(16):2320-8. PMID: 22390695
Three microliters containing 3000 THP-1 cells were dispensed into the wells of solid, white, tissue culture treated Greiner 1,536-well plates. Library compounds and positive control, Glyburide, were pin-transferred (23 nL) by a Kalypsys pin-tool equipped with a 1,536-pin array, resulting in final compound concentration ranges of 2.5 nM to 57.5 uM. After 1 hr of cell culture incubation (37 °C, 5% CO2), 1 microL of 1 microg/mL lipopolysaccharide (250 ng/mL, final) and 5 mM ATP (1.25 mM, final) were added to stimulate the cells. After 16 hr of cell culture incubation with the compounds, 1.5 uL of anti-IL-1B acceptor beads (6 ug/mL, final) and biotinylated antibody (0.6 nM, final) were added to the plate, followed by a 1 hr incubation at ambient temperature. To detect the secreted IL-1B, 1.5 uL of AlphaLISA SA-Donor beads (24 ug/mL, final) were added, followed by 30 min of incubation in the dark at ambient temperature. The AlphaLISA signal was read by a PerkinElmer EnVision plate reader with an ultrasensitive luminescence detector and 1536 Plate HTS AlphaScreen aperture (excitation of 680nm and emission of 615nm).
As for `O=C(c1cc2ccccc2o1)N1CCN(c2cccc(C(F)(F)F)c2)CC1`, the activity change entry was “inactive”.

Regarding `CCOCC(=O)Nc1ncc(S(=O)(=O)c2ccc([N+](=O)[O-])cc2)s1`, the activity change was 20.1%. As for `Nc1ncnc2c1ncn2[C@@H]1O[C@H](C(=O)N2CCCN(Cc3ccccc3F)CC2)[C@@H](O)[C@H]1O`, the activity change was 2.81%. Turning to `COc1ccc(C2c3[nH]c4ccccc4c3CCN2CCCn2cccn2)cc1C` (centres undefined), the activity change was -18.9%.

For `CCCCC(C(=O)OCC(=O)c1ccc(OC)cc1)N1C(=O)c2ccccc2C1=O` (centres undefined), the activity change was -57.4% (active). Turning to `NC(=S)NN=Cc1ccc(OC(=O)COc2cc(Cl)c(Cl)cc2Cl)cn1`, the activity change is 119%.

In the case of `CC1CCCCC12NC(=O)N(CC(=O)OCC(=O)NCc1ccc(F)cc1)C2=O` (centres undefined), the activity change was 28%. With `CCN(CC)CCOc1ccc2c(c1)C(=NNC(=O)c1ccccn1)c1cc(OCCN(CC)CC)ccc1-2` the figure was -56.2% (active); with `CC(C)CC(CO)N1CCN(C(=O)c2ccc(Cl)cc2Cl)CCC1=O` (centres undefined), 4.74%. For the molecule `CCOC(=O)C1Cn2c(nc3c(c2=O)C(C)(CC)Cc2ccccc2-3)S1` (centres undefined), the activity change was -60.4% (active). On to `CC(C)(C)N1C(=O)[C@H]2[C@@H](c3ccc(Br)cc3)N3C(=O)N(c4cccc(Cl)c4)C(=O)[C@@]3(C)[C@H]2C1=O`, for which the activity change is -24.5%. For `Cc1c(O)c(C)c2c(c1O)C(=O)C[C@@H](c1ccccc1)O2` the value was 40.2%. In the case of `CCCS(=O)(=O)NC(=O)C1(C)CCN(C(=O)c2sccc2C)C1` (centres undefined), the activity change was 6.04%. For `CC1Oc2ccccc2N(Cc2cccnc2)C1=O` (centres undefined) the value was -12.7%; for `CCOc1ccc(C(C)=O)cc1COC(=O)c1cnc(Cl)c(Cl)c1`, -108% (active). With `CC1(C(=O)NCc2ccc3c(c2)OCO3)CCN1CCc1ccccc1` (centres undefined) the figure was 10.6%; with `CC(OC(=O)c1ccc(NC(=O)CC#N)cc1)C(=O)Nc1ccc(S(=O)(=O)N2CCCC2)cc1` (centres undefined), -25.9%; with `Cc1ccc(S(=O)(=O)N2CCCC2C(=O)OCc2nc3sc(C)c(C)c3c(=O)[nH]2)cc1` (centres undefined), -4.97%. For `Fc1ccc(N2N=C(c3cccs3)CC2c2ccco2)c(F)c1` (centres undefined) the value was 5.22%; for `Cc1ccc(C)c(OCCC(=O)OCC(=O)NC(=O)NCc2ccccc2)c1`, -87.8% (active); for `Cc1ccc(NS(=O)(=O)c2cc3c(cc2C)NC(=O)CO3)cc1`, -0.465%. Consider `CC(C)Oc1ccc(C2NC(=O)NC2=O)cc1` (centres undefined), for which the activity change is 10.2%. For `CCOC(=O)c1cc2cc3ccccc3cc2oc1=O`, the activity change was -12.5%. Take `Cc1ccc(C(=O)NNC(=O)OC(C)(C)C)c(Cl)c1`: the activity change is -7.82%.
